In ChEMBL document CHEMBL1961873, “Compounds: GSK PKIS; Assays: Nanosyn kinase panel” (2012):

Assays:
[1] = target: Sphingosine kinase 1 (Homo sapiens) (UniProt Q9NYA1); conditions: at 1 µM;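 also: mean SPHK1 inhibition value reported from the GSK PKIS kinase panel screen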
[2] = target: T1, Sphingosine kinase 2 (Homo sapiens) (UniProt Q9NRA0); conditions: at 0.1 µM
T1 sequence (whole entry): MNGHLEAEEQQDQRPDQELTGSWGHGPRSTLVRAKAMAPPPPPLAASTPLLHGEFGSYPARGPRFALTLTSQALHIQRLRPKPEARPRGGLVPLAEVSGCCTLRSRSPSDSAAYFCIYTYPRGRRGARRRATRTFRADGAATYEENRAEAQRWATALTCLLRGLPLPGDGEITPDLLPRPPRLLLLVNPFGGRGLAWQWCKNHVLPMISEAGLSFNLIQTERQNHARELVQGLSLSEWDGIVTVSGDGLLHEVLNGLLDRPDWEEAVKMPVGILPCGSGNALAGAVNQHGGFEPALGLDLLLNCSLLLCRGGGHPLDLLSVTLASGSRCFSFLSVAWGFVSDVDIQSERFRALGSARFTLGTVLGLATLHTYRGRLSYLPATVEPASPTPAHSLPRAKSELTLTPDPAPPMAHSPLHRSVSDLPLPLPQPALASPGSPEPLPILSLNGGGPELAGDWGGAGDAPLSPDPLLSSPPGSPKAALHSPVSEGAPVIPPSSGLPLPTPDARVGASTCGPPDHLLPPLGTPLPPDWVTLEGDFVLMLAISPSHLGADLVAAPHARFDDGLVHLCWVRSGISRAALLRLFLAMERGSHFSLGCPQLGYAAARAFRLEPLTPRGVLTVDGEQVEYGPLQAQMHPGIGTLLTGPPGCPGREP

[3] = target: T1, Sphingosine kinase 2 (Homo sapiens); conditions: at 1 µM
[4] = target: Casein kinase II subunit alpha (Homo sapiens) (UniProt P68400); conditions: at 0.1 µM
[5] = target: Casein kinase II subunit alpha (Homo sapiens) (UniProt P68400); conditions: at 1 µM
[6] = target: T2, Inhibitor of nuclear factor kappa-B kinase subunit alpha (Homo sapiens) (UniProt O15111); conditions: at 1 µM;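 also: mean inhibition of IKKA, from the GSK PKIS data set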
T2 sequence (whole entry): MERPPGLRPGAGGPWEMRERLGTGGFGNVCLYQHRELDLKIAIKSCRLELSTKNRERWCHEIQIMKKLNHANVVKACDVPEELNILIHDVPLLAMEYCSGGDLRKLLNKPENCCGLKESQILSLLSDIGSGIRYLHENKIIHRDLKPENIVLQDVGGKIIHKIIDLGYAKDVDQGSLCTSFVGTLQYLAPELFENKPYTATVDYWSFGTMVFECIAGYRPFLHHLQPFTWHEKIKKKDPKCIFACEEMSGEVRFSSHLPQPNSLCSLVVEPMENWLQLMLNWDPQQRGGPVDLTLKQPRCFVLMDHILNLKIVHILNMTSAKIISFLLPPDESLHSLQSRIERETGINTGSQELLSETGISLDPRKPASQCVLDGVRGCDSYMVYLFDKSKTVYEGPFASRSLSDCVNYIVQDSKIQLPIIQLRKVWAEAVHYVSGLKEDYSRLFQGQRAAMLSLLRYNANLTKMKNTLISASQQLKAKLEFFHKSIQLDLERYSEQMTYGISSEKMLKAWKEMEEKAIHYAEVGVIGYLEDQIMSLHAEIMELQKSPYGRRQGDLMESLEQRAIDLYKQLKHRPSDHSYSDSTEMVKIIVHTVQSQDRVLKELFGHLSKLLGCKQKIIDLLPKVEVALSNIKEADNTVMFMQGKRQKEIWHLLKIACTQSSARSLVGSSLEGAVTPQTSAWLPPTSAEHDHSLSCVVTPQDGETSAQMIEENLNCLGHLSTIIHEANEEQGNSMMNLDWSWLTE

[7] = target: T3, Inhibitor of nuclear factor kappa-B kinase subunit beta (Homo sapiens) (UniProt O14920); conditions: at 0.1 µM
T3 sequence (whole entry): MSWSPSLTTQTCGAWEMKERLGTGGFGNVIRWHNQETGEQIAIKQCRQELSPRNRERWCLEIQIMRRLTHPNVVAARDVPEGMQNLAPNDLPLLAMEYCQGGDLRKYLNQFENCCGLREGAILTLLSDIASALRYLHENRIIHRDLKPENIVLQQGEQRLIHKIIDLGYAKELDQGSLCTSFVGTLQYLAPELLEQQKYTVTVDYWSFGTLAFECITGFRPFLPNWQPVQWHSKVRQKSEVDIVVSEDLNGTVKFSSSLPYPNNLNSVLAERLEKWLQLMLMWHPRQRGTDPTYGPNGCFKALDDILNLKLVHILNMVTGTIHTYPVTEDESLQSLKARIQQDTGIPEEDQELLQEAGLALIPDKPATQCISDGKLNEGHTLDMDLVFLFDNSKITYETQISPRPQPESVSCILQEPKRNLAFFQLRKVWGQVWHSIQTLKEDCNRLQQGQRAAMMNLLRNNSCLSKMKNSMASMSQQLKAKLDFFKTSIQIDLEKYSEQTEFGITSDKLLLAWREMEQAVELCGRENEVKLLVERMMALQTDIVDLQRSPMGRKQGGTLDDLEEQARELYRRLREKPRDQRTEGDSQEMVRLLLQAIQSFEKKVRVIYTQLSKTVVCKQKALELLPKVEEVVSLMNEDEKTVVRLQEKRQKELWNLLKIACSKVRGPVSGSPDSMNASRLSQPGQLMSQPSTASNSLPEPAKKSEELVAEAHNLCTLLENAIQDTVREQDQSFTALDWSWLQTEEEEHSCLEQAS

[8] = target: T3, Inhibitor of nuclear factor kappa-B kinase subunit beta (Homo sapiens); conditions: at 1 µM
[9] = target: T4, Inhibitor of nuclear factor kappa-B kinase subunit epsilon (Homo sapiens) (UniProt Q14164); conditions: at 0.1 µM;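 also: mean inhibition of IKKε reported, from the GSK PKIS dataset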
T4 sequence (whole entry): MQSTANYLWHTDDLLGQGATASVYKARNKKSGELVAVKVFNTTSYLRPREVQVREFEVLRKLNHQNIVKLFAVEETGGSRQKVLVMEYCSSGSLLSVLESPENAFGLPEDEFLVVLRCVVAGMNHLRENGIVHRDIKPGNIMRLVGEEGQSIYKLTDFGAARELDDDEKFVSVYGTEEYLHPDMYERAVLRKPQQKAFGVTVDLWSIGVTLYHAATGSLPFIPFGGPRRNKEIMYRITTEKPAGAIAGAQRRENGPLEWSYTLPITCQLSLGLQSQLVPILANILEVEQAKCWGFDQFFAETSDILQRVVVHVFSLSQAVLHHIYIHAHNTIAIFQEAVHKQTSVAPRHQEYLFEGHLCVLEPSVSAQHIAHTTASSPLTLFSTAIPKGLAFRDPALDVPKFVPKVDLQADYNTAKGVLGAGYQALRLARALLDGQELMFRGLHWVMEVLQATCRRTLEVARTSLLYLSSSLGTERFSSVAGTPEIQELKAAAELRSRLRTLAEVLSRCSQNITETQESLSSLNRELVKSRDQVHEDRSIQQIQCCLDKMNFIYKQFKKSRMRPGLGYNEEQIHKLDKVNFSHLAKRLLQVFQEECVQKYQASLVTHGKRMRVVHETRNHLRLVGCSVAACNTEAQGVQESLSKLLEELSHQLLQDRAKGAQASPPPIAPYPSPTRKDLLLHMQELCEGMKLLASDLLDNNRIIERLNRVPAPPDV

[10] = target: T5, Serine/threonine-protein kinase Nek1 (Homo sapiens) (UniProt Q96PY6); conditions: at 0.1 µM
T5 sequence (whole entry): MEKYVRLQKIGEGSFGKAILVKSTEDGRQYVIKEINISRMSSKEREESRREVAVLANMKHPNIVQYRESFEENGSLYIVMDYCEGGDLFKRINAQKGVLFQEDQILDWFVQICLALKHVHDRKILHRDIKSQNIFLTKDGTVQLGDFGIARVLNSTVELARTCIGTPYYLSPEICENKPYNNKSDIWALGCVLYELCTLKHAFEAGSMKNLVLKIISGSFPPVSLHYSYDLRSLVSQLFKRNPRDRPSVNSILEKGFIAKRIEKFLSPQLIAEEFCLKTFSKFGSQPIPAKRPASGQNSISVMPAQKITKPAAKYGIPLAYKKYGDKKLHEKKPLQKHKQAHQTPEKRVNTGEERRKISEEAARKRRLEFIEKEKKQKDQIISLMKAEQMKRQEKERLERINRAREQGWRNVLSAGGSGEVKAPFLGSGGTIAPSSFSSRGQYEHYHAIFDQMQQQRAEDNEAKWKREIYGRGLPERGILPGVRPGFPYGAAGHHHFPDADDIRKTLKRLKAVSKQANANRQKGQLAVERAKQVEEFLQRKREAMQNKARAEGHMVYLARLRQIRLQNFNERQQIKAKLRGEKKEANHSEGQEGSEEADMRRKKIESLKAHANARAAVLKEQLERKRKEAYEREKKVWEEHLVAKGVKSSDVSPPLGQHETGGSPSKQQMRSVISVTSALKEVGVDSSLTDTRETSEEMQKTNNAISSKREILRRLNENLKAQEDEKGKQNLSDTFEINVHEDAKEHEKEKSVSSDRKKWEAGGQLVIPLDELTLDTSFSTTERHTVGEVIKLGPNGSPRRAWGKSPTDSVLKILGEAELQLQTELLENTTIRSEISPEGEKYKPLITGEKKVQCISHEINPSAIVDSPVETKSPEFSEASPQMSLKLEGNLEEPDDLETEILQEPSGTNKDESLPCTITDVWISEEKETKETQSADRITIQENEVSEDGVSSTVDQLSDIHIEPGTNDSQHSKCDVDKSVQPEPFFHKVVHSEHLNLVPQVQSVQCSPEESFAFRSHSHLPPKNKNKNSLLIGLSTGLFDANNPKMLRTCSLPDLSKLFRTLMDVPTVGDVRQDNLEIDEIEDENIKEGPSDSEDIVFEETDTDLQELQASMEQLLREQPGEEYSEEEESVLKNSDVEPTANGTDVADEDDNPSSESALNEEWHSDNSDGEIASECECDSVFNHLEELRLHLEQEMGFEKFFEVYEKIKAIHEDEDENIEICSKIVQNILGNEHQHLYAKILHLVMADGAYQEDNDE

[11] = target: T5, Serine/threonine-protein kinase Nek1 (Homo sapiens); conditions: at 1 µM
[12] = target: T6, Serine/threonine-protein kinase Nek2 (Homo sapiens) (UniProt P51955); conditions: at 0.1 µM
T6 sequence (whole entry): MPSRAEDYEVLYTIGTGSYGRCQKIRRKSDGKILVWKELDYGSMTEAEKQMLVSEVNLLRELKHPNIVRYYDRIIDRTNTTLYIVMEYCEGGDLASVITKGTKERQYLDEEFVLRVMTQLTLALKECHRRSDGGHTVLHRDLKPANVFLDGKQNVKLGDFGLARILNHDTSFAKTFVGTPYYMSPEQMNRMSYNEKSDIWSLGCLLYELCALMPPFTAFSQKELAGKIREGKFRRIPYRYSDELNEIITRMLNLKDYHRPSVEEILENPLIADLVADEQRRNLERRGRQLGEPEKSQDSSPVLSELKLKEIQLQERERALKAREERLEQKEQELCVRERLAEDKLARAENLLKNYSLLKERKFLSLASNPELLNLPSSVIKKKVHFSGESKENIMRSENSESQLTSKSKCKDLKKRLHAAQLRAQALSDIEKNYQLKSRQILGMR

[13] = target: T6, Serine/threonine-protein kinase Nek2 (Homo sapiens); conditions: at 1 µM
[14] = target: Serine/threonine-protein kinase Nek6 (Homo sapiens) (UniProt Q9HC98); conditions: at 0.1 µM
[15] = target: Serine/threonine-protein kinase Nek6 (Homo sapiens) (UniProt Q9HC98); conditions: at 1 µM
[16] = target: Serine/threonine-protein kinase Nek7 (Homo sapiens) (UniProt Q8TDX7); conditions: at 0.1 µM
[17] = target: Serine/threonine-protein kinase Nek7 (Homo sapiens) (UniProt Q8TDX7); conditions: at 1 µM
[18] = target: T7, Serine/threonine-protein kinase Nek9 (Homo sapiens) (UniProt Q8TD19); conditions: at 0.1 µM;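 also: reported value is the mean percent inhibition of NEK9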
T7 sequence (whole entry): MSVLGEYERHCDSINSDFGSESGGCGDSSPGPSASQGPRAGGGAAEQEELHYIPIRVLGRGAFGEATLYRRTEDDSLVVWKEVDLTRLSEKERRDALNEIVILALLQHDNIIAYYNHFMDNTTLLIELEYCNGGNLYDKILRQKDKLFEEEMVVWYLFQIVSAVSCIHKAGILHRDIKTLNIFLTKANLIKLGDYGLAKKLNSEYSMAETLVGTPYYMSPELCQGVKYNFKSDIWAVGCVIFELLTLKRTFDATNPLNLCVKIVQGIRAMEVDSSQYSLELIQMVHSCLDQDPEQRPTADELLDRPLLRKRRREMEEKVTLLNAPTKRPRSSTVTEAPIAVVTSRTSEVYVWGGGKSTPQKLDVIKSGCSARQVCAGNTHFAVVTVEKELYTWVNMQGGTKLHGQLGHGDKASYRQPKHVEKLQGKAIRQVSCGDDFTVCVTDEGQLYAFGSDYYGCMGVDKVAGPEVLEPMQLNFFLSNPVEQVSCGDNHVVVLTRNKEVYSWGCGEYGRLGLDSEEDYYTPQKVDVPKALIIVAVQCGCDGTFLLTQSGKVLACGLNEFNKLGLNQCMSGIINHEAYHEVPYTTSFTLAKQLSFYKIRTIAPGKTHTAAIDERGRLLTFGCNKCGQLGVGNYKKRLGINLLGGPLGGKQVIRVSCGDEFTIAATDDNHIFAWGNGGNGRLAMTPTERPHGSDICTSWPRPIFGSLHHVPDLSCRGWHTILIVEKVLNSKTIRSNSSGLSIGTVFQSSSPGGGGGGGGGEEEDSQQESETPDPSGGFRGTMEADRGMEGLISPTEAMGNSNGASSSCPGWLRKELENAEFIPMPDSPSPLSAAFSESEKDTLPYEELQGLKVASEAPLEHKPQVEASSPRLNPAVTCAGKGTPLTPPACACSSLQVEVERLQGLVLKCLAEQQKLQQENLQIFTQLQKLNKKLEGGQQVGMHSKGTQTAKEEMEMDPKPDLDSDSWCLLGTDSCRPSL

Sequence of Serine/threonine-protein kinase Nek6 (Homo sapiens) (Q9HC98 whole entry): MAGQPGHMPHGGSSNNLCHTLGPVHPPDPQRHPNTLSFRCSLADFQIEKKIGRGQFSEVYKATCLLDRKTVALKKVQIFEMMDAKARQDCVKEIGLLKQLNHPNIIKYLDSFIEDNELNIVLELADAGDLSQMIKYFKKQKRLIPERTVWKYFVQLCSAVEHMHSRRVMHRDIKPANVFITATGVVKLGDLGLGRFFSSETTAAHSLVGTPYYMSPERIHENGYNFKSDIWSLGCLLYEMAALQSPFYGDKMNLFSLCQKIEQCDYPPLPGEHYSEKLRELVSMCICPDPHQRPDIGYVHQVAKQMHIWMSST
Sequence of Serine/threonine-protein kinase Nek7 (Homo sapiens) (Q8TDX7 whole entry, looked up): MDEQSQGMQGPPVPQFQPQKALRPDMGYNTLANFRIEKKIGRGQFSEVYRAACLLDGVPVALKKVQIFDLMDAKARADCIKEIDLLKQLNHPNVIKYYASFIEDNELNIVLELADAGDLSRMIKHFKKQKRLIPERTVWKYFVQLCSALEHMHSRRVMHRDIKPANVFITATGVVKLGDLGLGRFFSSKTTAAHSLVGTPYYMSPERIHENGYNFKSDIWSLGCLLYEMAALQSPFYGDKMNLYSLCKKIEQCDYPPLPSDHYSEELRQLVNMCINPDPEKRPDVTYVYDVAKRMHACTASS
Sequence of Casein kinase II subunit alpha (Homo sapiens) (P68400 whole entry, looked up): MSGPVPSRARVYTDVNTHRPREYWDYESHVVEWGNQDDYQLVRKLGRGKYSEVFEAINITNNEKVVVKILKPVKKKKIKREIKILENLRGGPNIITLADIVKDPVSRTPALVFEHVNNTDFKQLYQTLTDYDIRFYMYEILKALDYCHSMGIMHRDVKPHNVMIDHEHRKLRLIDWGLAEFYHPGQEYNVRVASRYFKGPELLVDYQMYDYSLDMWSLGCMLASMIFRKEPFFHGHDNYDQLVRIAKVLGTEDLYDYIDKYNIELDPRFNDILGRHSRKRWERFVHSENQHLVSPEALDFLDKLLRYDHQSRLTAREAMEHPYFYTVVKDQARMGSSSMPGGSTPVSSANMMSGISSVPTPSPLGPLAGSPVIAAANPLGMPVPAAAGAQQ
Sequence of Sphingosine kinase 1 (Homo sapiens) (Q9NYA1 whole entry): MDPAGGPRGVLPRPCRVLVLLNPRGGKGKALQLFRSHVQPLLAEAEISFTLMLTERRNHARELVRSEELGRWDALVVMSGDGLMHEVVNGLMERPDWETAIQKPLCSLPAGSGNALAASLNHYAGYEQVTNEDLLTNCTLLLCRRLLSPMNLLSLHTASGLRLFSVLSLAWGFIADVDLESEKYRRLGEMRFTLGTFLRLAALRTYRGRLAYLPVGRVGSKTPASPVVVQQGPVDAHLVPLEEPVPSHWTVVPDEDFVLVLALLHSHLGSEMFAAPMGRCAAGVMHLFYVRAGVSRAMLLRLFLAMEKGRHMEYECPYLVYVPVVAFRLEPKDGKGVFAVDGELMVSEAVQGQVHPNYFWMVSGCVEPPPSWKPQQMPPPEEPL

Compound: Fc1ccc(-c2ncn(CCCN3CCOCC3)c2-c2ccncc2)cc1
- inhibition [1]: -2.07%
- inhibition [2]: -0.81%
- inhibition [3]: -0.25%
- inhibition [4]: -2.49%
- inhibition [5]: -6%
- inhibition [6]: -8.87%
- inhibition [7]: 7.22%
- inhibition [8]: 3.34%
- inhibition [9]: 4.58%
- inhibition [10]: 0.93%
- inhibition [11]: 0.52%
- inhibition [12]: -0.45%
- inhibition [13]: -0.45%
- inhibition [14]: 1.11%
- inhibition [15]: -0.51%
- inhibition [16]: 2.31%
- inhibition [17]: 1.74%
- inhibition [18]: 0.56%
